# From PubChem BioAssay
# Sampled rows, rich in hits. Any-hit rate of the full collection: about 3.5%.
# TEAD-YAP inh: TEAD-YAP interaction inhibition, primary screen, TEAD-YAP interaction inhibitor project, luminescence, HEK-TIYL cells | 640,000 tested, 1.4% active | TEAD-Gal4/YAP UAS-luciferase luminescence | inhibition, % at 9.12 µM; in the data active = inhibition above about 32%
# FBW7 act: FBW7 E3 ligase activators, primary screen, biochemical, AlphaScreen, human | AID 1259310, 2017 | 650,000 tested, 0.13% active | normalized activity (activation), % at 26.1 µM | AlphaScreen FBW7–phospho-cyclin E peptide binding, activator screen; in the data active = normalized activity above about 1.9%;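 also: purified mutant Fbw7 with reduced substrate affinity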
# GPR151 activ: activators of human GPR151, primary screen, cell-based, PathHunter beta-arrestin, luminescence; G-protein coupled receptor 151 (Homo sapiens), Q8TDV0; PathHunter beta-arrestin GPR151 cells; activation, % at 11.2 µM; 650,000 tested, 1% active; in the data active = activation above about 4.9%
# Target sequence (Q8TDV0 whole entry, looked up): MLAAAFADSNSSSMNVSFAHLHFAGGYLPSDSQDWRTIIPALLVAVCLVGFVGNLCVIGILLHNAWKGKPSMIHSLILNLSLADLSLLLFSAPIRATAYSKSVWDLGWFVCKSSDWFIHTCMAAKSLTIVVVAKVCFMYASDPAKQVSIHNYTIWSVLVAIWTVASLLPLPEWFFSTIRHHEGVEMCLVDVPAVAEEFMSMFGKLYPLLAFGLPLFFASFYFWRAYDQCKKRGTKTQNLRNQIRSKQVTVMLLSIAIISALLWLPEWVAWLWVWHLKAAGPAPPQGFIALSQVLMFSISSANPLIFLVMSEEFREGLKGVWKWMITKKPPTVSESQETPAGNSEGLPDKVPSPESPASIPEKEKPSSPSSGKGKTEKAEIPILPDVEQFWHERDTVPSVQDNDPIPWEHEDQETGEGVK
# MITF inh: MITF inhibitors, primary screen, biochemical, AlphaScreen, human; Microphthalmia-associated transcription factor (Homo sapiens), O75030; AlphaScreen MITF homodimerization, bead proximity signal; inhibition, % at 2.6 µM; 650,000 tested, 0.91% active; in the data active = inhibition above about 50%
# MITF confirm: MITF inhibitors, retest of hits, confirmation, biochemical, AlphaScreen, triplicate; shares compounds with MITF inh; AlphaScreen MITF homodimerization, biotin/His-MITF beads; inhibition, % at 2.6 µM; 4,700 tested, 16% active;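 active = inhibition above a cutoff derived from the DMSO control wells, cut at about 28% in these data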;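 also: inhibitors lower the bead chemiluminescence by keeping MITF from dimerizing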
# AS interf DR: AlphaScreen optical interference compounds, dose response, counter-screen, biochemical, HTS; shares compounds with MITF inh; AlphaScreen optical interference counterscreen, cell-free; IC50, µM; 480 tested, 6% active; AID 1259373, 2018; call rule not given here
# AlphaScreen intf2: AlphaScreen optical interference compounds, counter-screen for MITF inhibitor project, biochemical, triplicate | shares compounds with MITF inh | LysRS AlphaScreen counterscreen, signal interference | inhibition, % at 2.6 µM | 4,700 tested, 7.6% active;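 active = inhibition above a cutoff derived from the DMSO control wells, cut at about 30% in these data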
# Numbers stand for hits; - = inactive; . = no result shown.
SMILES,TEAD-YAP inh,FBW7 act,GPR151 activ,MITF inh,MITF confirm,AlphaScreen intf2,others
O=C(CCNc1ccc([N+](=O)[O-])cc1[N+](=O)[O-])OCC(=O)c1ccccc1,-,-,-,-,.,.,
N#CC1=C(N)Oc2c(ccc3cccnc23)C1c1ccc(Br)cc1 (stereo not given),-,-,-,-,.,.,
CCN1C(=O)N(CC)C2C1NC(=O)N2CC (stereo not given),-,-,-,-,.,.,
N#Cc1ccc(COC(=O)CCC(=O)c2cccs2)cc1,-,-,-,-,.,.,
CCOc1cccc(CN2CCOc3ccc(CN4CCC(O)CC4)cc3C2)c1,-,-,-,-,.,.,
O=C1CCCN1CCCn1c(=S)[nH]c2cc3ccccc3cc2c1=O,-,-,-,66,-,-,
O=C(O)c1cccc(NC(=S)N/N=C/c2ccccn2)c1,34,-,-,95,-,-,
C=CCc1ccc(OCCOCCNC(C)CC)c(OC)c1 (stereo not given),-,-,-,76.7,-,-,
Cc1nnc(SCC(=O)O)n1/N=C/c1ccc2c(c1)OCO2,-,-,-,-,.,.,
CCc1ccc(C(=O)COC(=O)C2(CC(=O)N3CCOCC3)CCCC2)cc1,-,-,-,-,.,.,
Cc1ccc(NC(=O)c2sccc2-n2cccc2)cc1,-,-,-,59,-,-,
CCOC(=O)c1c(-c2ccc(C)cc2)csc1NC(=O)CCN1CCN(CC)CC1,-,-,-,53,-,-,
O=[N+]([O-])c1cc(CN2CCOCC2)c2cccnc2c1O,-,-,-,106,107,99,
O=C(Cn1c(=S)[nH]c2ccccc2c1=O)N(CCO)Cc1ccccc1,-,-,-,63,-,-,
COP(=O)(OC)C(Nc1ccccc1)c1ccc(Cl)cc1 (stereo not given),-,-,-,-,.,.,
CCCCOc1ccc(C(=O)N/C(=C/c2ccco2)C(=O)O)cc1,-,-,-,51,64,-,AS interf DR=-
Cc1cc(C)nc(NS(=O)(=O)c2ccc(N3C(=O)C=CC3=O)cc2)n1,-,-,-,61,37,-,AS interf DR=-
CCOC(=O)c1c(-c2ccc(F)cc2)csc1NC(=O)CN1CCN(CC)CC1,-,-,-,63,-,-,
C=CCOC(=O)C1=C(C)Nc2ncnn2C1c1ccc(OC)c(Br)c1 (stereo not given),-,-,-,-,.,.,
O=C(Nc1ccc(O)cc1C(=O)O)c1ccc(Oc2ccc([N+](=O)[O-])cc2)cc1,-,-,-,-,.,.,
Cc1sc2nc(COC(=O)c3ccccn3)[nH]c(=O)c2c1C,-,-,-,-,.,.,
CN(C)CCCNc1ncnc2sc3c(c12)CCC3,-,-,-,79,-,30,
Cc1sc2nc(SCC(=O)Nc3ccccc3Oc3ccccc3)n(-c3ccccc3)c(=O)c2c1C,-,-,-,-,.,.,
Cc1ccccc1C(NC(=O)C1CCN(C(=O)c2ccc(C#N)cc2)CC1)c1ccccn1 (stereo not given),-,-,-,-,.,.,
Cc1ccc(C(=O)N2CCC(Oc3cccc(CN(C)Cc4ncc[nH]4)c3)CC2)s1,-,-,-,-,.,.,
COc1ccc(Cl)cc1NC(=O)/C(=C\c1ccc2c(c1)OCO2)NC(=O)c1ccccc1Cl,-,-,-,-,.,.,
COc1cccc(-c2cc(CNC(=O)c3ccc4c(c3)OCO4)no2)c1,-,-,-,51,-,-,
C/C(=N\OCC(O)CN1CCOCC1)C1COc2ccccc2O1 (stereo not given),-,-,-,51.1,-,-,
CCC(C)c1ccccc1OCCCNCCO (stereo not given),-,-,-,59.4,-,-,
